This is a sample that favours compounds with a hit; in the whole collection about 0.83% have one here.
Hsp70 act: Hsp70 transcriptional activators, primary screen, cell-based, HeLa, Hsp70 promoter luciferase, luminescence, 10 µM; 200,000 tested, 0.04% active; activation, % at 10 µM; HeLa Hsp70 promoter luciferase reporter; scaled: vehicle 0, proteasome-inhibitor control 100%;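 active = activation above the mean across all tested compounds plus 3 SD, cutoff set per campaign, cut at about 5.5% in these data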;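 also: 100% = MG132 at 30 µM as the positive control and 0% = DMSO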
S1P4 antagonist: S1P4 receptor antagonists, primary screen, cell-based | Sphingosine 1-phosphate receptor 4 (Homo sapiens), O95977 | inhibition, % at 4.98 µM | 220,000 tested, 0.26% active | S1P4-expressing cells, antagonist mode, reporter read-out; in the data active = inhibition above about 29%;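 also: 0% = wells stimulated with agonist and 100% = vehicle wells without agonist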
Target sequence (O95977 whole entry, looked up): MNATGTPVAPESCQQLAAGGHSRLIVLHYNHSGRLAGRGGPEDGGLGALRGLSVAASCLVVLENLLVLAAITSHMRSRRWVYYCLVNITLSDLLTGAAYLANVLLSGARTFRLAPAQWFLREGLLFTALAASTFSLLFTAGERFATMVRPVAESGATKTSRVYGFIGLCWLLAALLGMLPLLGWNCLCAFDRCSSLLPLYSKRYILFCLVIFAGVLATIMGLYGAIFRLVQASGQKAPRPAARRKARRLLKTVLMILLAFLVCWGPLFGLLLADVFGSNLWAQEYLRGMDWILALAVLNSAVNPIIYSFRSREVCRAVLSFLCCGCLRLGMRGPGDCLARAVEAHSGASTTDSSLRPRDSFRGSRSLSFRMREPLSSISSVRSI
S1P3 antagonist: S1P3 receptor antagonists, primary screen, cell-based; inhibition, % at 4.98 µM; 170,000 tested, 0.27% active; Sphingosine 1-phosphate receptor 3 (Homo sapiens), Q99500; AID 485, 2006; CHO S1P3 NFAT-BLA reporter, FRET fluorescence, antagonist mode;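 active = inhibition above the plate cutoff, the mean inhibition of test wells on that plate plus 3 SD, cut at about 28% in these data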;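 also: cells challenged with S1P at its EC80 of 0.8 µM; blue over green emission ratio from cleaved BLA substrate after 4 h stimulation; 0% = S1P-stimulated wells and 100% = unstimulated DMSO-only wells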
Pf gamet viab: late stage P. falciparum gametocyte viability inhibitors, primary screen, ATP luminescence, HTS. P. falciparum stage V gametocytes, 24 h. 150,000 tested, 0.065% active. inhibition, % at 10.9 µM;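 active = inhibition above the mean plus 3 SD of compounds within the control limits, set per campaign, cut at about 38% in these data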;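 also: 0% = DMSO wells and 100% = medium only without gametocytes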
S1P4 agonist: S1P4 receptor agonists, primary screen, cell-based; Sphingosine 1-phosphate receptor 4 (Homo sapiens), O95977; 220,000 tested, 0.35% active; activation, % at 4.98 µM; S1P4-expressing cell line, agonist reporter assay; in the data active = activation above about 11%;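 also: 0% = DMSO vehicle and 100% = reference agonist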
Active calls of the source: *; x = no result given.

SMILES | Hsp70 act | S1P4 antagonist | S1P3 antagonist | Pf gamet viab | S1P4 agonist
CCN(CC(=O)NC1CCS(=O)(=O)C1)c1nc(-c2ccccc2)nc2ccccc12 (configuration not stated) | -0.4 | -8.4 | 93.5* | 8.4 | -1.2
C=CCOc1ccc(C(=O)O)cc1Cl | x | x | x | 21.4 | x
CCOC(=O)C1CCN(C(=O)c2ccco2)CC1 | -0.1 | -9.4 | 69.2* | -1.1 | 0.9
COc1ccc(-n2c(SCC(=O)O)nc3sc4c(c3c2=O)CCC4)cc1 | -0.4 | -1.2 | 11.6 | -24.2 | 1.0
COc1ccc(-c2cc3nc(-c4ccccc4)cc(N4CCC5(CC4)OCCO5)n3n2)cc1 | 0.0 | -38.6 | 54.3* | -6.7 | 0.9
COc1ccc(N2C(=O)CSC23C(=O)N2CCCc4cccc3c42)cc1 (configuration not stated) | 0.1 | 1.2 | 7.5 | 42.1* | 0.9
O=c1[nH]c2ccc(S(=O)(=O)Nc3ccc(-c4nnc5n4CCCCC5)cc3)cc2o1 | 0.0 | -0.8 | 65.8* | 0.7 | -0.8
COc1ccc2c(c1)c(CCN1C(=O)c3ccccc3C1=O)cn2C(=O)c1ccco1 | -0.2 | -0.3 | 55.0* | -6.9 | 1.6
COc1ccc(C(=O)Oc2ccc(/C=N/O)cc2)cc1 | -0.1 | -4.3 | x | 39.9* | -1.3
CN1CCN(S(=O)(=O)c2ccc(NC(=S)NC(=O)c3ccc(Cl)cc3)cc2)CC1 | 0.0 | -2.9 | x | -17.7 | 12.9*
O=C(Nn1c(C2CCCCC2)nc2ccccc2c1=O)c1ccc([N+](=O)[O-])cc1 | 0.0 | -13.3 | -4.2 | 42.1* | 0.8
O=C(COC(=O)CSc1ccc2ccccc2c1)NCc1ccc2c(c1)OCO2 | 0.0 | 1.1 | -2.9 | 47.6* | 1.1
CC(C)(Sc1cc(C(C)(C)C)c(O)c(C(C)(C)C)c1)Sc1cc(C(C)(C)C)c(O)c(C(C)(C)C)c1 | -0.2 | -18.6 | -4.0 | x | 49.1*
Cc1cc(/C=N/n2cnnc2)c(C)n1-c1ccc(OCc2ccc(Cl)cc2Cl)cc1 | -0.4 | -22.1 | x | x | -0.2
CCOc1ccccc1N1CCN(C(=O)c2ccc3[nH]c4c(c3c2)CCCC4)CC1 | -0.2 | -4.7 | -34.0 | 44.5* | 5.3
C=CCN1CCN(C(c2ccc(Cl)cc2)c2nnnn2CCc2ccc(OC)c(OC)c2)CC1 (configuration not stated) | -0.1 | -7.2 | 103.6* | 15.9 | 1.8
CCOc1cc(C)c(C(C)C)cc1S(=O)(=O)NCc1ccccn1 | 0.1 | -1.8 | 118.3* | -1.2 | -1.3
O=c1[nH]cnc2c1ncn2[C@@H]1O[C@H](CO)[C@@H](O)[C@H]1O | -0.4 | -12.1 | -3.6 | x | 23.9*
CC(Nc1ccc(Br)cn1)c1cc(Cl)ccc1O (configuration not stated) | -0.4 | 8.4 | 67.0* | -29.1 | 2.7
CCOC(=O)C1=C(C)N=c2s/c(=C\c3ccc(O)c([N+](=O)[O-])c3)c(=O)n2C1c1ccccc1OC (configuration not stated) | x | x | x | -8.1 | x
COc1ccc(N2CSC3=C(C#N)C(c4cccc(OC)c4OC)CC(=O)N3C2)cc1 (configuration not stated) | -0.1 | -12.9 | 98.9* | x | -2.0
CCCCCSc1nc2c(c(=O)[nH]c(=O)n2C)n1CCc1ccccc1 | x | x | 102.2* | x | x
N=c1oc2cc(O)ccc2cc1C(=O)Nc1ccccn1 | -0.3 | -52.3 | -72.1 | x | 73.7*
CC1CCN(C(=O)C2CCN(C(=O)c3cc4sccc4n3Cc3ccc(F)cc3)CC2)CC1 | -0.4 | -11.3 | 7.4 | x | 1.1
COc1ccc(NC(=O)N(C)C[C@H]2Oc3ccc(NC(=O)Nc4ccc5c(c4)OCO5)cc3C(=O)N([C@H](C)CO)C[C@@H]2C)cc1 | x | x | x | -3.5 | x
SMILES | Hsp70 act | S1P4 antagonist | S1P3 antagonist | Pf gamet viab | S1P4 agonist
CC(C(=O)Nc1ccccc1Oc1ccccc1)c1ccccc1 (configuration not stated) | 0.0 | -11.2 | 3.5 | 60.2* | 1.6
CC(C)(C)c1cc(C(=O)NN)n(Cc2ccc(F)cc2)n1 | x | -0.9 | 4.7 | 6.6 | -2.0
O=C(NC1CC1)C1CCN(C2CCN(C(=O)c3ccc4cccc(F)c4n3)CC2)CC1 | 0.8 | -0.2 | 14.5 | -0.6 | -0.6
C/C(=N\NC(=O)c1ccncc1)c1cc2ccccc2oc1=O | -0.2 | -4.7 | -2.0 | -10.7 | -0.1
Clc1cc(Cl)cc(C2=NCCC(c3ccccc3)O2)c1 (configuration not stated) | -0.1 | -17.7 | -4.8 | x | 0.8
CCOCCn1c(SCCCc2ccccc2)nc2c1c(=O)[nH]c(=O)n2C | -0.1 | -10.3 | x | x | 2.0
Cc1nc(C)n(CC(=O)N2CCCC(C(=O)c3cccc4ccccc34)C2)n1 (configuration not stated) | -0.1 | -3.2 | 2.8 | 13.7 | 0.9
CN(CCO)c1nc(N)c(C#N)c(CC#N)c1C#N | x | 4.6 | 1.1 | -36.9 | 2.2
CC(C)(C)OC(=O)N1CCC[C@H]1C(=O)N/N=C/c1cccc2nccnc12 | x | 11.3 | -13.8 | 18.9 | 0.3
Cc1cc(Br)cc2c1N(C)C(=O)C2(c1ccc(O)cc1)c1ccc(O)cc1 | x | x | x | -13.0 | x
COC(=O)[C@H](CC(C)C)NC(=O)Nc1ccc(S(N)(=O)=O)cc1 | x | -1.3 | 7.5 | 7.0 | 0.7
Cc1cc(C(=O)CSc2nc3ccc(Cl)cc3[nH]2)c(C)n1Cc1ccco1 | x | x | x | -1.4 | x
COc1ccc(OC)c(C2C(C(C)=O)=C(O)C(=O)N2CCC(=O)O)c1 (configuration not stated) | 0.0 | -19.9 | 104.4* | -4.3 | -2.8
C/C(=N/NC(=O)c1cccs1)c1c(C)[nH]n(-c2nc3ccccc3s2)c1=O | -0.5 | -11.2 | -5.4 | 56.1* | 2.5
Cc1cc(NC(=O)c2cc(-c3ccccn3)nc3ccccc23)no1 | -0.3 | -8.1 | 0.9 | x | 0.4
Cc1noc(C)c1C(=O)Nc1nnc(-c2ccccc2)s1 | -0.1 | 101.6* | -5.8 | x | -1.4
Cc1cc(N2C(=O)C(O)=C(C(=O)c3cccs3)C2c2ccc(F)cc2)no1 (configuration not stated) | x | -0.4 | 1.2 | 19.4 | 0.8
CCOC(=O)COc1ccc2nsnc2c1 | -0.3 | -3.0 | -14.8 | 7.6 | -1.2
COc1ccc(OC)c(C2C(C(C)=O)=C(O)C(=O)N2CCN2CCOCC2)c1 (configuration not stated) | -0.1 | 3.4 | -3.6 | x | -1.8
O=C(N/N=C/c1ccncc1)c1nn(Cc2ccccc2)c(=O)c2ccccc12 | -0.3 | 3.5 | -0.1 | 2.9 | 0.1
CCc1nnc(NS(=O)(=O)c2ccc(NC(=S)NC(=O)/C=C/c3ccccc3)cc2)s1 | -0.6 | -17.8 | -7.4 | 41.1* | 3.5
CS(=O)(=O)N(CC(=O)NCCSCc1ccccc1Cl)c1ccc(F)cc1 | x | x | x | -7.4 | x
COc1ccc(OCCCCn2c(CO)nc3ccccc32)cc1 | x | x | x | 9.1 | x
CC(C)(C)c1cc(C(F)(F)F)nc(SCCCNC(=O)c2ccco2)n1 | -0.4 | -8.0 | 58.7* | 5.8 | -0.2
Cc1ccc(S(=O)(=O)N[C@H](C(=O)Oc2ccc3c(C(F)(F)F)cc(=O)oc3c2)c2ccccc2)cc1 | 1.4 | 41.3* | x | x | 0.5
O=C(Cc1ccccc1)NC1CCS(=O)(=O)C1 (configuration not stated) | -0.2 | -2.8 | x | x | -0.4
Cc1ccc(C)c(OCC(=O)Nc2cc(NC(=O)COc3cc(C)ccc3C)cc(C(=O)O)c2)c1 | x | x | x | 13.5 | x
